# Bioassay records from PubChem.
# The full list was thinned out, with hits kept by preference.
# miR122 inh – miR-122 suppressors via Renilla sensor increase, primary screen, cell-based, Huh7 psiCHECK-miR122, Renilla luciferase, single point; activation, % at 12.5 µM; hit rate 0.14% among 340,000; 48 h; AID 623901, 2012;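 active = mean activation of 30% or more, with every replicate also reaching 30%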;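 also: 0% = median of neutral control wells and 100% = median of positive control wells; higher luciferase signal means stronger suppression of miR-122 activity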
# Starred values were filed as active, the others as inactive.
SMILES,miR122 inh
CC(C)Cc1nc2sc3c(=O)[nH]cnc3c2c2c1CCC2,-126
COc1ccc(C#Cc2cnc3c(c2)C(=O)N([C@H](C)CO)C[C@@H](C)[C@@H](CN(C)CC2CCCC2)O3)cc1,8
O=C(Nc1ccccc1F)N1C[C@@H]2[C@H](c3ccccc31)[C@@H](CO)N2C(=O)C1CCCC1,-130
CC(C)CC#Cc1cnc2c(c1)C(=O)N([C@@H](C)CO)C[C@@H](C)[C@@H](CN(C)C(=O)Nc1cccc(F)c1)O2,0
CCOc1cc(NC(=O)c2ccccn2)c(OCC)cc1NC(=O)c1ccc(Cl)cc1,34*
C[C@@H]1CN([C@@H](C)CO)S(=O)(=O)c2ccc(-c3ccccc3)cc2O[C@H]1CN(C)Cc1cncnc1,-1
CN(C[C@@H]1[C@@H](c2ccccc2)[C@@H](CO)N1Cc1ccccn1)S(C)(=O)=O,-92
CCCC(=O)Nc1ccc2c(c1)C(=O)N(C)C[C@H](OC)[C@@H](C)CN[C@@H](C)CO2,4
C[C@H](O)C#Cc1cnc2c(c1)C(=O)N([C@H](C)CO)C[C@H](C)[C@H](CN(C)Cc1cncnc1)O2,3
C[C@@H]1CN([C@H](C)CO)S(=O)(=O)c2ccc(-c3cccc(C#N)c3)cc2O[C@H]1CN(C)Cc1ccccn1,-5
Cc1ccc(CN2CCSc3ccc(C(=O)NCc4ccco4)cc32)cc1,-100
CC(C)C(=O)Nc1ccc2c(c1)C(=O)N(C)[C@H]1CC[C@H](CC(=O)NCCc3ccccc3)O[C@H]1CO2,53*
CCCC#Cc1ccc2c(c1)O[C@H](CN(C)C(=O)c1cccnc1)[C@H](C)CN([C@@H](C)CO)S2(=O)=O,12
COCC(=O)N(C)C[C@@H]1Oc2cc(-c3cccc(F)c3)ccc2S(=O)(=O)N([C@H](C)CO)C[C@H]1C,-3
CCCCNC(=O)Nc1nnc(-c2ccc(OCC)cc2)o1,36*
COc1ccc(C#Cc2cnc3c(c2)C(=O)N([C@H](C)CO)C[C@H](C)[C@H](CN(C)CC2CCCC2)O3)cc1,12
C[C@H]1CN([C@@H](C)CO)C(=O)c2cc(Br)cnc2O[C@@H]1CN(C)Cc1cccc(F)c1,0
C[C@@H]1CN([C@H](C)CO)C(=O)c2cc(-c3cccc(F)c3)cnc2O[C@@H]1CN(C)C(=O)c1ccccn1,0
CCCNC(=O)N1C[C@@H]2[C@H](c3ccccc31)[C@@H](CO)N2Cc1cc(F)ccc1F,36*
O=C(Cc1cccc2ccccc12)Nc1ccc(OC(F)F)c(Cl)c1,-94
C[C@@H]1CN([C@@H](C)CO)S(=O)(=O)c2ccc(C#CC3CC3)cc2O[C@H]1CN(C)C(=O)C1CC1,-27
C/C=C/c1ccc2c(c1)O[C@@H](CN(C)C(=O)CC1CC1)[C@H](C)CN([C@H](C)CO)S2(=O)=O,4
C/C=C/c1ccc2c(c1)O[C@@H](CN(C)C(=O)CC1CC1)[C@@H](C)CN([C@H](C)CO)S2(=O)=O,-6
CNC[C@@H]1Oc2cc(C#CC3CCCCC3)ccc2S(=O)(=O)N([C@@H](C)CO)C[C@@H]1C,51*
CC(C)C#Cc1ccc2c(c1)O[C@H](CN(C)Cc1ccncc1)[C@H](C)CN([C@H](C)CO)S2(=O)=O,-22
SMILES,miR122 inh
C[C@@H]1CN([C@H](C)CO)C(=O)c2cc(C#Cc3cccc(F)c3)cnc2O[C@@H]1CN(C)CC1CCOCC1,0
COCC(=O)Nc1ccc2c(c1)C(=O)N(C)[C@H]1CC[C@@H](CC(=O)O)O[C@H]1CO2,-262
C[C@H](CO)N1C[C@H](C)[C@H](CN(C)C(=O)c2ccccn2)Oc2ncc(-c3ccc(F)cc3)cc2C1=O,7
C[C@@H]1CN([C@@H](C)CO)S(=O)(=O)c2ccc(-c3ccc(C#N)cc3)cc2O[C@@H]1CN(C)C(=O)C1CC1,-23
CCC(=O)Nc1ccc2c(c1)C(=O)N(C)C[C@@H](OC)[C@H](C)CN(C(C)=O)[C@H](C)CO2,-4
CCCNC(=O)N(C)C[C@H]1Oc2cc(-c3ccccc3)ccc2S(=O)(=O)N([C@H](C)CO)C[C@@H]1C,-32
C[C@@H]1CN([C@@H](C)CO)C(=O)c2cc(C#Cc3ccccc3F)cnc2O[C@H]1CN(C)C(=O)C1CCOCC1,-3
CCCNC(=O)N(C)C[C@@H]1Oc2cc(C#Cc3cccc(F)c3)ccc2S(=O)(=O)N([C@@H](C)CO)C[C@@H]1C,-4
COc1cccc(-c2cnc3c(c2)C(=O)N([C@H](C)CO)C[C@@H](C)[C@H](CN(C)Cc2ccccc2)O3)c1,-7
O=S(=O)(Nc1nccs1)c1ccc(NS(=O)(=O)c2cccs2)cc1,39*
C[C@H]1CN([C@@H](C)CO)S(=O)(=O)c2ccc(-c3cccc(C#N)c3)cc2O[C@H]1CN(C)C(=O)Nc1ccccc1F,-4
COC(=O)C1=C(C)N=C2SC(C#N)=C(N)N2C1c1cc(OC)c(OC)c(OC)c1 (stereo unspecified),38*
Cc1nnc(NC(=O)CSc2nc(C(C)C)nc3sc(C)c(C)c23)s1,55*
C[C@H]1CN([C@@H](C)CO)C(=O)c2cc(-c3cccc(F)c3)cnc2O[C@@H]1CN(C)CC1CCCC1,2
CCCC#Cc1ccc2c(c1)O[C@@H](CN(C)S(C)(=O)=O)[C@@H](C)CN([C@@H](C)CO)S2(=O)=O,8
CCCNC(=O)C[C@@H]1CC[C@@H]2[C@@H](COc3ccc(NC(=O)Nc4ccccc4F)cc3C(=O)N2C)O1,50*
C[C@@H]1CN([C@H](C)CO)S(=O)(=O)c2ccc(-c3ccc(C#N)cc3)cc2O[C@H]1CN(C)C(=O)C1CC1,-25
CC(C)CC#Cc1cnc2c(c1)C(=O)N([C@H](C)CO)C[C@H](C)[C@H](CN(C)C(=O)Cc1ccccc1)O2,4
CCN(C[C@@H]1[C@@H](c2ccccc2)[C@@H](CO)N1C(=O)COC)S(C)(=O)=O,-92
CC(C)Oc1ccc(CNCCC2(C(C)C)CCOC(C)(C)C2)cc1 (stereo unspecified),71*
CCCCCCCN(C(=O)CCl)c1cccc(C)c1,66*
C[C@H]1CN([C@@H](C)CO)C(=O)c2cc(C#Cc3ccccc3)cnc2O[C@H]1CN(C)C(=O)c1ccccn1,9
CO[C@@H]1CN(C)C(=O)c2ccc(NC(=O)C3CCC3)cc2OC[C@H](C)NC[C@@H]1C,-4
C/C=C/c1ccc2c(c1)O[C@@H](CN(C)C(=O)CC1CC1)[C@H](C)CN([C@@H](C)CO)S2(=O)=O,5
O=C(NC[C@@H]1[C@H](c2ccccc2)[C@@H](CO)N1C(=O)C1CC1)NC1CCCC1,-108
C[C@@H]1CN([C@@H](C)CO)S(=O)(=O)c2ccc(C#CC3CC3)cc2O[C@@H]1CN(C)C(=O)c1cccc(F)c1,42*
C[C@H](CO)N1C[C@H](C)[C@H](CN(C)CC2CCOCC2)Oc2cc(C#Cc3cccnc3)ccc2S1(=O)=O,3
C[C@H]1CN([C@@H](C)CO)C(=O)c2cc(-c3cccc(F)c3)cnc2O[C@@H]1CN(C)C(=O)C1CCOCC1,-3
